Experiment [1] deals with Cytochrome P450 3A4 (Homo sapiens) (UniProt P08684). Briefly: qHTS Assay for Activators of Cytochrome P450 3A4 (AID 885). Also: nearly all actives have a fitted effect of over 65% in size. Also: potency is read from the fitted curve at half-maximal effect. The method, boiled down: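 Human CYP3A4 dealkylates Luciferin-PPXE to luciferin, which luciferase detection converts to light. Substrate was at its KM (25uM), buffer 200mM KPO4, reaction 60 min at RT.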
On the technique in general: In qHTS, concentration-response curves come from the screen itself.

The nature of experiment [2]: AP1 Signaling Pathway (AID 357; active = well fitted curve in either direction with a large enough effect, not every such curve was filed as active;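 also: ME-180 reporter cells stimulated with EGF at its EC50 level; % is scaled to controls: 0 for no effect and ±100 for the full control effect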). The method, boiled down:
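AP-1-bla ME-180 cells, Opti-MEM + 0.5% dialyzed FBS, plated overnight 37 °C. Cpd titration + EC50 EGF, 5 h 37 °C. CCF4 2.5 h RT; ex 405, em 460/530 ratio → %activity, AC50.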

Experiment [3] can be described thus: UWB1.289 Cancer Cell Toxicity qHTS against the NCATS CANVASS Library (AID 1347347). Also: nearly all actives have a fitted effect of over 60% in size. The method, boiled down: (§1)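 Toxicity is measured over 72 h of compound exposure at 37 degrees C under 5% CO2. Each well holds 1000 cells, pre-incubated for 4 hours before dosing across an 11-point range. CellTiter-Glo luminescence gives viability.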
A short description of experiment [4]: U-118MG Cancer Cell Toxicity qHTS against the NCATS CANVASS Library (AID 1347351). The method, boiled down:
as §1

A short description of experiment [5]: HPAF-II 24hr Apoptosis Induction qHTS against the NCATS CANVASS Library (AID 1347356). Also: 0% is about no effect. Summed up:
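Using an 11-point qHTS format, HPAF-II cells in DMEM/10% FBS received compounds for 24 h; doxorubicin titration as control. Caspase-3/7 activity quantified by DEVD-luciferase luminescence.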

The nature of experiment [6]: HPAF-II 12hr Apoptosis Induction qHTS against the NCATS CANVASS Library (AID 1347358). Also: 0% is about no effect. Summed up: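 Twelve-hour compound exposure of HPAF-II cells in DMEM with 10% FBS, then luminescent Caspase-Glo 3/7 detection after 15 min at room temperature; doxorubicin control.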
Experiment [7] can be described thus: KB-8-5-11 Cancer Cell Toxicity qHTS against the NCATS CANVASS Library (AID 1347364). Also: nearly all actives have a fitted effect of over 75% in size. The method, boiled down:
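Luminescent ATP signal (CellTiter-Glo, 10 min at room temperature) measured cell survival of KB-8-5-11 after 72 hr compound treatment. For confirmation, the cells were also grown with 1uM tariquidar.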

Experiment [8] can be described thus: KB-3-1 Cancer Cell Toxicity qHTS against the NCATS CANVASS Library (AID 1347366). Also: nearly all actives have a fitted effect of over 75% in size. The method, boiled down:
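Cytotoxicity toward KB-3-1 cells (500/well, DMEM + 10% FBS) was scored by CellTiter-Glo luminescence following 72 hr exposure at 37C, with bortezomib titrated as control.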

A short description of experiment [9]: qHTS for ATAD5 Agonist screened against the NCATS CANVASS Library (AID 1347367).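 Also: luciferase reporter driven by ATAD5 which rises upon DNA damage; 0% is about no effect.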 Summed up: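 Genotoxicity was scored as increased ATAD5-luciferase luminescence in HEK293T after 16hr of exposure, with cell viability measured by fluorescence beforehand in the same well.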
Experiment [10] in a line: J3T Cancer Cell Toxicity qHTS against the NCATS CANVASS Library (AID 1347371). The method, boiled down: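 ATP-based cytotoxicity in canine J3T cells: 72 hr exposure at 37C, 11-point titration, CellTiterGlo luminescent detection.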
Experiment [11] addresses Nuclear receptor subfamily 1 group I member 3 (Homo sapiens) (UniProt Q14994). Briefly: qHTS for Constitutive Androstane Receptor (CAR) Antagonist screened against the NCATS CANVASS Library (AID 1347372).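 Also: cells stimulated with 50 nM CITCO agonist so inhibition reflects antagonism; series mostly up to about 46 µM; % is scaled to controls: 0 for no effect and ±100 for the full control effect.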 Summed up: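 Antagonist mode: compound added alongside 50 nM CITCO to HepG2-hCAR-CYP2B6 reporter cells, 24hr at 37C. Viability by CellTiter-Fluor fluorescence, then CAR-driven luciferase by ONE-Glo luminescence.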

For experiment [12] the target is unchanged. Kind of experiment: qHTS for Constitutive Androstane Receptor (CAR) Agonist screened against the NCATS CANVASS Library (AID 1347373).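 Also: every well also contained 1.5 µM PK11195 alongside the test compound; 0% is about no effect.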 Summed up:
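In an 11-point concentration series, compounds were incubated 24hr with HepG2 cells carrying hCAR and a CYP2B6-2.2kb reporter, with PK11195 at 1.5uM final. A CellTiter-Fluor viability read preceded the ONE-Glo luminescence read.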

Experiment [13] can be described thus: 10-beta competent E. coli microbial cell viability qHTS against the NCATS CANVASS Library (AID 1347376). Also: series mostly up to about 46 µM; 0% is about no effect. The method, boiled down:
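Overnight 37C exposure of 10-beta E. coli (0.2 OD) to an 11-point concentration series; ATP-based luminescence after 20 min room-temperature reagent incubation; daunomycin as control.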

Experiment [14] is described as follows: qHTS for H2AX Agonists against the NCATS CANVASS Library (AID 1347378).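 Also: phospho-H2AX S139 level in CHO-K1 lysates by TR-FRET emission ratio; 0% is about no effect.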 The method, boiled down: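 Signal is the 665/620 nm emission ratio from europium cryptate and d2 antibody pair, rising with S139-phosphorylated H2AX. CHO-K1 cells saw test agents for 3 hr at 37C; detection ran 24 hr at room temperature.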
Experiment [15] can be described thus: Inflammasome Signaling qHTS Counterscreen: IL-1-beta AlphaLISA counterscreen against the NCATS CANVASS Library (AID 1347381).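 Also: cell-free check with purified IL-1β in medium and no THP-1 cells; series mostly up to about 57 µM; 0% is about no effect.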 Summed up: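 Here, no cellular stimulation occurs; compounds in an 11-point series meet 4 pg purified IL-1-beta directly. Bead-based AlphaLISA detection follows (1 h acceptor/antibody, then 30 min donor, dark, room temperature), with excitation at 680 nm.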

Experiment [16] in a line: Cytotoxicity qHTS for assessment of Hepg2 cells membrane integrity screened against the NCATS CANVASS Library (AID 1347387). The method, boiled down: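 Membrane damage in HepG2 monolayers was estimated from released LDH, measured with CytoTox-ONE (ex 560/em 590 nm), after 5 hr treatment across 0.59 nM - 46 uM final.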
The nature of experiment [17]: qHTS assay for small molecule disruptors of mitochondrial membrane potential screened against the NCATS CANVASS Library (AID 1347389). Also: series mostly up to about 46 µM; % is scaled to controls: 0 for no effect and ±100 for the full control effect; nearly all actives have a fitted effect of over 60% in size. The method, boiled down:
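Cells (HepG2) seeded the day before received compound or DMSO for 1 hr, then Mito-MPS dye for 30 min at 37C; emission at 590 nm over 535 nm gave the polarization signal.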

Experiment [18] in a line: Secretion counterscreen for inhibitors of the SERCaMP assay screened against the NCATS CANVASS Library (AID 1347390).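 Also: light from luciferase secreted into medium read as a measure of general secretion; series mostly up to about 77 µM; % is scaled to controls: 0 for no effect and ±100 for the full control effect.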 Summed up: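 Natural products are titrated in an 11-point series up to 77 uM onto SH-SY5Y-GLuc STOP cells for 20 h. Secreted reporter activity is measured as coelenterazine-driven luminescence, with Brefeldin A on each plate.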
Background: The purpose of a counterscreen is to sort out artefacts and off-target activity.

Experiment [19] can be described thus: qHTS for activators of dead-cell proteases activity screened against the NCATS CANVASS Library (AID 1347392).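 Also: luminescence from protease leaking out of membrane-damaged cells cleaving impermeant substrate; 0% is about no effect; rising signal means more cytotoxicity.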 The method, boiled down: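 Luminescent dead-cell protease readout (AAF-aminoluciferin, 15 min, room temperature) after 5 h compound treatment of HepG2 cells (2000/well, pre-attached 18 h). Eleven concentrations.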

Values without a mark were called inactive. Inconclusive results are not listed. Activity calls are given as the source filed them. Unless noted, calls follow the shape of the dose curve; as a rule, active = well fitted curve in the direction sought with a large enough effect; inconclusive = small, poorly fitted or top-dose-only effect, or another doubt; inactive = no such curve, though single readings can be large; an effect the other way counts as inactive or inconclusive.

Cytochrome P450 3A4 (Homo sapiens), sequence (P08684 whole entry, looked up): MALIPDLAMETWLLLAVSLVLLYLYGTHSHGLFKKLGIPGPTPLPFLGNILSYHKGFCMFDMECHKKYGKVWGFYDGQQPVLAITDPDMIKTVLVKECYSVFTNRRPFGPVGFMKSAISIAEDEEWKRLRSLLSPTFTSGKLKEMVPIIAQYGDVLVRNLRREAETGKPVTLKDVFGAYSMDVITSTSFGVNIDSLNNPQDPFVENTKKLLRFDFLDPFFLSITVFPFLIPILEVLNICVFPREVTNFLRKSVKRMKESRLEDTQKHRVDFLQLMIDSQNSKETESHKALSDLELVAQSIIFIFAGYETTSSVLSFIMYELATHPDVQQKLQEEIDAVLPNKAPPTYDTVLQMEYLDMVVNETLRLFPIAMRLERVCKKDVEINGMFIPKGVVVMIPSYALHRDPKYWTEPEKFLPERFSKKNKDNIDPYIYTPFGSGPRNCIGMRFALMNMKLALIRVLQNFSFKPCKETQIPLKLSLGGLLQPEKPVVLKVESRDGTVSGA
Nuclear receptor subfamily 1 group I member 3 (Homo sapiens), sequence (Q14994 whole entry, looked up): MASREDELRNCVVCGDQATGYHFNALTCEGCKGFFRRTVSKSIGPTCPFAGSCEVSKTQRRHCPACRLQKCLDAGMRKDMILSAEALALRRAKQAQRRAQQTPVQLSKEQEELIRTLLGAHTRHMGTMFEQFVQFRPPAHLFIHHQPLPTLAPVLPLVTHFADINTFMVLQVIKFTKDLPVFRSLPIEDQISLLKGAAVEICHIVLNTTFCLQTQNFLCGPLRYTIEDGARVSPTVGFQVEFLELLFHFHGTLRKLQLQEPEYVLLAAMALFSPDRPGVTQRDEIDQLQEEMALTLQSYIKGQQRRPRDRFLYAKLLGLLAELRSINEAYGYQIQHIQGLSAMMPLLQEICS

For the compound `O=C1/C(=C\c2ccccc2)C[C@@]2(O)[C@H]3Cc4ccc(O)c5c4[C@@]2(CCN3CC2CC2)[C@@H]1O5`, in [1], the Potency result was “inactive”.

In the case of `COC(=O)N1CCN(C(=O)Cc2ccc(Cl)c(Cl)c2)[C@H](CN2CCCC2)C1`, the outcome in experiment [2] was inactive. Also, the Potency entry in experiment [1] is “inactive”.

For `COc1ccc(CNC(=O)/C=C\c2ccc3[nH]cc(CCN(C)C)c3c2)cc1`, the compound was classed as inactive in experiment [2]. Moreover, the Potency entry in experiment [1] is “inactive”.

For `NC[C@H](CP(=O)(O)O)c1ccc(Cl)cc1`, the result in experiment [2] was inactive.

For `Oc1ccc2c3c1O[C@H]1c4oc5ccccc5c4C[C@]4(O)[C@H](C2)N(CC2CC2)CC[C@@]314`, in experiment [2], the outcome was inactive. Besides, in experiment [1], the Potency result was “inactive”.

As for `O=C(Cc1ccc(Cl)c(Cl)c1)N1CCCC[C@H]1CN1CCCC1`, in experiment [2], the compound was called inactive. The Potency result in experiment [1] is “inactive”.

As for `O=C1C2CCN(CC2)C1(CO)CO`, the activity change, negative = inhibition in [2] was 3.23% [at 7.69 µM].

Take `S=C=Nc1cccc(C2(N3CCCCC3)CCCCC2)c1`: the compound was called inactive in experiment [2]. In addition, the Potency result in experiment [1] is “inactive”.

With `CC[C@]1(C2=NCCN2)Cc2ccccc2O1`, the compound was classed as inactive in experiment [2].

For `CC(C)n1cnc2c(C(=O)N[C@H]3CN4CCC3CC4)cc(Cl)cc21`, the Potency in experiment [1] is 31.6 µM (active).

For `COc1ccc2[nH]cc(CCN(C)C)c2c1`, in [2], the result was inactive.

Turning to `O[C@H]1CCCC[C@H]1N1CCC(c2ccccc2)CC1`, in [2], the result was inactive.

Consider `CCOC(=O)c1ncn2c1[C@H]1CCCN1C(=O)c1cc(OC)ccc1-2`, for which, in experiment [2], the compound was called inactive.

As for `N#CC(C#N)=NNc1ccc(OC(F)(F)F)cc1`, in [1], the Potency result is “inactive”.

Regarding `C=CCN1C[C@H](C)N([C@@H](c2ccccc2)c2ccc(C(=O)N(CC)CC)cc2)C[C@H]1C`, the Potency entry in experiment [1] is “inactive”.

Take `N[C@H](C(=O)O)c1cc(=O)[nH]o1`: the outcome in experiment [2] was inactive.

As to `CC(C)(C)NC[C@@H](O)COc1cccc2[nH]c(C#N)cc12`, in [1], the Potency result is “inactive”.

Regarding `N[C@H](CP(=O)(O)O)C(=O)O`, the compound was classed as inactive in experiment [2].

Turning to `N[C@H](CCCCCP(=O)(O)O)C(=O)O`, the compound was classed as inactive in [2].

Consider `C=CCN1CC[C@]23c4c5ccc(O)c4O[C@@H]2C(=O)CC[C@]3(O)[C@H]1C5`, for which, in experiment [2], the result was inactive.

As for `COc1ccc(C23Oc4cc(OC)cc(OC)c4[C@](O)([C@H](c4ccccc4)C2C(=O)NCCCCNC(=O)c2ccccc2)[C@@H]3O)cc1` (stereo partly specified), the Potency entry in experiment [3], in experiment [4], in [7], in experiment [8], in experiment [9] and in experiment [10] was “inactive” each time. In addition, the Potency entry in experiment [11], in [14], in [17], in experiment [18] and in experiment [19] was “inactive” in each case. Besides, the result in experiment [5], in experiment [6], in experiment [12], in experiment [13], in experiment [15] and in [16] was inactive.

Regarding `C[C@H](N)Cc1c[nH]c2ccc(OCc3cccs3)cc12`, the result in experiment [2] was inactive. Besides, the Potency result in experiment [1] is “inactive”.

In the case of `CCN1C[C@]2(C)CC[C@@H](O)[C@]34C1[C@H](C[C@H]23)C12CCC(CC14)[C@](O)(CO)[C@H]2O` (stereo partly specified), the Potency entry in experiment [3], in experiment [4], in experiment [7], in experiment [8], in experiment [9] and in experiment [10] was “inactive” each time. The Potency entry in experiment [14], in experiment [17], in experiment [18] and in [19] was “inactive” each time. Also, the call in experiment [5], in experiment [6], in experiment [12], in experiment [13], in [15] and in [16] was inactive.

Turning to `Fc1ccc(C(OCCN2CCN(C/C=C\c3ccccc3)CC2)c2ccc(F)cc2)cc1`, the Potency entry in [1] is “inactive”.

On to `CCCC(=O)OCC[N+](C)(C)C`, for which the outcome in [2] was inactive.

Take `COC(=O)C1=C2Nc3ccccc3[C@@]23CCN2CC(C(C)=O)C1C[C@H]23` (stereo partly specified): the Potency entry in experiment [3], in experiment [4], in [7], in [8], in [9] and in [10] was “inactive” in each case. Further, the Potency result in [11], in experiment [14], in [17], in [18] and in experiment [19] was “inactive” in each case. In addition, the compound was called inactive in experiment [5], in experiment [6], in experiment [12], in [13], in experiment [15] and in experiment [16].

In the case of `CC(C)C[C@H]1C(=O)N2CCCC2[C@]2(O)O[C@](NC(=O)[C@@H]3C=C4c5cccc6[nH]cc(c56)CC4N(C)C3)(C(C)C)C(=O)N12` (stereo partly specified), the Potency entry in experiment [1] was “inactive”.

Turning to `CO[C@@H](/C=C/CC/C=C/C(=O)O)[C@@H](O)[C@H](C)[C@@H](O)/C(C)=C/[C@H](C)C(=O)CCCC1CC(=O)NC(=O)C1`, the Potency result in [3], in experiment [4], in [7], in experiment [8], in experiment [9] and in [10] was “inactive” throughout. In addition, the Potency entry in [11], in experiment [14], in [17], in experiment [18] and in experiment [19] was “inactive” in each case. In addition, the result in experiment [5], in experiment [6], in [12], in experiment [13], in experiment [15] and in experiment [16] was inactive.

With `O=C(CCCN1CCC2(CC1)C(=O)N(Cc1cccc(F)c1)CN2c1ccccc1)c1ccc(F)cc1`, the Potency result in experiment [1] is “inactive”.

For `C[C@@H](N)Cn1ccc2cc(F)c(Cl)cc21`, in experiment [1], the Potency entry was “inactive”.

In the case of `C[C@]12CC(O)C3[C@@H](CCC4C[C@@H](O)CC[C@@]43CO)[C@@]1(O)CCC2C1=CC(=O)OC1` (stereo partly specified), the Potency entry in experiment [3], in [4], in experiment [7], in [8], in experiment [9] and in experiment [10] was “inactive” throughout. The Potency result in experiment [11], in experiment [14], in [17], in [18] and in experiment [19] was “inactive” throughout. For the same compound, the result in [5], in experiment [6], in experiment [12], in [13], in [15] and in experiment [16] was inactive.

The values are drawn from PubChem BioAssay (NCATS).
